Shn3 3UTR inh: Schnurri-3 reporter inhibition in Clone20 osteoblasts; Clone20 osteoblast Shn3 3'UTR firefly luciferase, 24 h; inhibition, % at 12.5 µM; actives 0.52% (n = 360,000); AID 588674;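 active = mean inhibition of at least 75% with every replicate also reaching 75%; inconclusive = mean inhibition at least 75% but some replicate below; inactive = mean inhibition below 75%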;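 also: 0% = median of neutral control wells and 100% = pilot-screen positive control compound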
697 NFkB inh: inhibitors of the PMA/ionomycin-induced NF-kB reporter in 697 B cells. inhibition, % at 4 µM. 697 B-cell NF-kB luciferase reporter, 16 h. actives 0.33% (n = 330,000). AID 435022; in the data active = inhibition above about 35%
Jurkat NFkB inh: inhibitors of the PMA/ionomycin-induced NF-kB reporter in Jurkat cells; PMA/ionomycin-induced NF-kB luciferase reporter, luminescence; inhibition, % at 4 µM; actives 0.53% (n = 330,000); in the data active = inhibition above about 50%
Gli-Sufu block: antagonists of Gli-Sufu signaling. Sufu-KO-LIGHT fibroblasts, Gli luciferase reporter luminescence. inhibition, % at 5 µM. actives 0.74% (n = 340,000). AID 588413;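 active = inhibition above about 55%, limit read from the data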;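 also: 0% = DMSO-treated cells and 100% = wells with medium but no cells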
TAG inh: triacylglycerol accumulation inhibition. H9c2 cells, Nile Red lipid (TAG) fluorescence; cells loaded with 200 µM oleic acid. inhibition, % at 12.5 µM. actives 0.66% (n = 230,000). AID 651582;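 active = pattern-corrected inhibition of lipid staining of at least 50% with the nuclear-stain viability signal not falling by more than 50%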;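 also: 0% = DMSO wells and 100% = triacsin C control wells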
aSyn UTR inh: 5' untranslated region of α-synuclein, MLPCN primary screen; alpha-synuclein 5'UTR reporter, inhibitor activity; inhibition, % (tested at 7.5 µM); actives 0.82% (n = 300,000); in the data active = inhibition above about 60%; inconclusive = no clear call, values can overlap the other calls;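 also: H4 neuroglioblastoma cells stably carrying SNCA 5'UTR luciferase fusion; 0% = DMSO wells and 100% = positive control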
697 NFkB conf: lowers PMA/ionomycin-induced NF-kB signal in 697 B cells; shares compounds with 697 NFkB inh; 697 B-cell NF-kB luciferase, 16 h; inhibition, % at 4 µM; actives 35% (n = 2,000); in the data active = inhibition mostly above about 28%, no sharp cut-off; inactive = mostly below about 22%
An asterisk follows results filed as active; ? = inconclusive; nt = no result shown. An excerpt weighted towards active compounds, which were near 2.3% of everything screened.

SMILES	Shn3 3UTR inh	697 NFkB inh	Jurkat NFkB inh	Gli-Sufu block	TAG inh	aSyn UTR inh	697 NFkB conf
CC1Sc2ccc(Cl)cc2-c2nc(N)ncc21 (stereo not drawn)	-28	-1	4	-20	3	9	nt
O=C(CNC(=O)c1cccnc1)N/N=C/c1ccc(O)cc1O	1	-6	-2	4	nt	1	nt
O=C(O)c1ccccc1N/N=C\c1ccnc2ccccc12	23	-262	-61	2	-10	76*	-97
CCc1n[nH]c(=S)n1/N=C/c1cc(Br)c(O)c(OC)c1	-36	36*	-1	-3	-21	9	-2
Cc1ccc(C(=O)c2cccc(N)c2)cc1C	2	37*	-5	14	nt	82*	-12
Cc1cc(C(=O)Nc2ccc3ccccc3c2)oc1C	-65	-174	-138	-130	nt	-49	nt
Cc1cccc(C(=O)NCCC(=O)Nc2ccc(C)c(F)c2)c1	12	-3	-4	9	nt	1	nt
O=C(NCCNC(=O)C1CC2CCC1C2)C1CC2CCC1C2 (stereo not drawn)	-32	-4	-8	0	32	-1	nt
C/C(=N\Nc1ccc(C(=O)O)cc1)c1ccc(Cl)s1	-125	-299	-100	-72	nt	-87	-268
Cc1cc(=O)oc2cc(OCC(=O)c3ccccc3)ccc12	-5	-21	-21	-24	-5	-39	nt
CCC(C)(C)c1ccc(OCCCC[n+]2ccccc2)c(C(C)(C)CC)c1	81	78*	45	nt	52*	20	34*
Cc1ccc(-c2csc(N3C(=N)SCC3=O)n2)cc1	nt	-268	-104	-91	nt	-162	-169
COc1ccc(-c2cc(C(=O)N(C)CC(=O)Nc3ccccc3Br)c3ccccc3n2)cc1OC	2	44*	20	11	24	9	21
CSc1ccc(C2Nc3cccc4cccc(c34)N2)cc1	21	-266	30	9	nt	-57	-71
COC(=O)CCN1CCc2cc(N=Nc3ccc([N+](=O)[O-])cc3)ccc21	-45	-282	-90	5	25	-96	-95
N/C(=N\OC(=O)COc1ccc(Br)cc1Cl)c1ccccn1	-4	-317	-111	-64	nt	35	-315
COc1ccc(-c2ccc(N(C)C)cc2)cc1[C@H]1[C@H]2C=CC[C@@H](C)[C@@H]2C(=O)N1Cc1ccccc1	27	51*	9	7	13	10	36*
c1ccc(-c2noc(C3CCC3)n2)nc1	-6	5	-21	-8	8	-54	nt
O=C(Nc1ccccc1N1CCOCC1)c1cnccn1	-2	17	10	-6	-5	16	nt
CCOC(=O)N1CCC(NC(=O)c2cc(C(=O)Nc3ccc(F)cc3F)ccc2CO)CC1	-6	10	-9	-2	3	-2	nt
CN1CCN(CC(=O)O)CC1	-6	21	-4	-2	nt	nt	nt
Cc1ccc(CNC(=O)C(=O)NCCCn2ccnc2)cc1	5	38*	13	10	nt	33	2
COC(=O)Nc1sccc1C(=O)Nc1sccc1C(=O)OC	-29	39*	2	-1	nt	23	-3
CC(C)c1[nH]nc2c1C(c1ccco1)C(C#N)=C(N)O2 (stereo not drawn)	-17	49*	7	1	-2	-133	30*
CC1=NN(S(=O)(=O)c2ccc(F)cc2)C(=O)c2ccccc2O1	3	-13	-2	-9	-7	14	nt
CN(C)c1ccc(C(O)Cc2nc3ccccc3n2C)cc1 (stereo not drawn)	-123	-269	-107	-22	nt	-97	-289
Cc1nc(NC(=O)COC(=O)C(C)NC(=O)c2ccccc2)c(Cl)cc1Cl (stereo not drawn)	2	8	-8	0	-8	nt	nt
CCN(C(=O)COC(=O)c1ccc2ccccc2c1)c1c(N)n(Cc2ccccc2)c(=O)[nH]c1=O	-5	11	-1	-3	17	nt	nt
Cc1ccc(S(=O)(=O)N2CCCCC2CCNC(=O)C(=O)NCc2ccncc2)cc1 (stereo not drawn)	14	53*	-2	18	12	56	52*
COc1ccccc1/C=C1\SC(=S)N(CCC(=O)Nc2nnc(C)s2)C1=O	22	51*	10	-9	nt	-10	29*

Compound activity as filed in PubChem BioAssay.
